Results filed as inconclusive are left out. Active and inactive are the calls of the source. How the source made its calls, unless noted: active means hit-call score of the fitted dose curve at least 0.9, where 1 is the maximum; inactive means score below 0.9.
Key:
[1] = target: Paired box protein Pax-6 (Homo sapiens) (UniProt P26367); experiment: ATG_Pax6_CIS: Attagene CIS-FACTORIAL HepG2 Assay for human Paired Box 6 (PAX6) (AID 2282956); conditions: HepG2 CIS-FACTORIAL PAX6 reporter transcription, RNA readout; actives raise or lower the signal
Chain of Paired box protein Pax-6 (Homo sapiens) (P26367 whole entry, looked up): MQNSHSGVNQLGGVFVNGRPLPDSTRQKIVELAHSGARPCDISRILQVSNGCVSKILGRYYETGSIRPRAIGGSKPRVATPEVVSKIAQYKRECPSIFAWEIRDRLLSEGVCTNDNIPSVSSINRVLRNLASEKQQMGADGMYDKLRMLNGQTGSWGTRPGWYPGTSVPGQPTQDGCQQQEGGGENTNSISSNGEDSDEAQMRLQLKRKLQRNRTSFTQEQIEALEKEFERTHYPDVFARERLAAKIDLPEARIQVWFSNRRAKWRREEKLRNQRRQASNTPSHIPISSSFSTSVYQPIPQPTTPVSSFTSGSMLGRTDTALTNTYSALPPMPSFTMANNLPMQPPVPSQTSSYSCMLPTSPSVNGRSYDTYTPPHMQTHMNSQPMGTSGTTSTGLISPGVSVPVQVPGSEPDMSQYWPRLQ
How it was run: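 HepG2 cells transiently transfected with multiplexed cis-promoter reporter units (endogenous TF activity) were dosed for 24 h. Reporter mRNA was quantified by RT-PCR, 6-FAM labeling, HpaI digestion and capillary electrophoresis; bidirectional fitting versus DMSO baseline.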

[2] = ATG_PXRE_CIS: Attagene CIS-FACTORIAL HepG2 Assay for human Pregnane X Receptor Element (PXRE) (AID 2282957); conditions: HepG2 Attagene CIS-FACTORIAL PXRE reporter, mRNA; actives raise or lower the signal
How it was run: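 Multiplexed cis-reporter assay in transiently transfected human HepG2 cells; 24 h chemical exposure. Reporter transcripts quantified by RT-PCR with fluorescent labeling and capillary electrophoresis.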

[3] = ATG_PPRE_CIS: Attagene CIS-FACTORIAL HepG2 Assay for human Peroxisome Proliferator-activated Response Element (PPRE) (AID 2282958); conditions: HepG2 PPRE cis-element reporter, Attagene transcription factor profiling; actives raise or lower the signal
How it was run: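 DMSO served as negative control and baseline for bidirectional curve fitting. Signal came from PPRE-regulated reporter mRNA in HepG2 cells, measured 24 h post-dosing by RT-PCR, 6-FAM primer extension and capillary electrophoresis.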

[4] = ATG_RORE_CIS: Attagene CIS-FACTORIAL HepG2 Assay for human RAR-related Orphan Receptor Element (RORE) (AID 2282959); conditions: HepG2 Attagene cis-factorial RORE reporter, mRNA; actives raise or lower the signal
How it was run: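 Transfect HepG2 with MRTUs; treat 24 h; extract RNA; RT with oligo(dT); PCR with reporter-specific primers; 6-FAM primer extension; HpaI digest 2 h at 37 C; capillary electrophoresis. Fit vs DMSO, bidirectional.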

[5] = ATG_Sox_CIS: Attagene CIS-FACTORIAL HepG2 Assay for human SRY-box transcription factor (SOX) (AID 2282960); conditions: HepG2 Attagene cis-factorial SOX reporter, mRNA; actives raise or lower the signal
How it was run: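 Fluorescence-labelled cDNA fragments from reporter transcripts, sized by CE, give the signal. Cells: HepG2, transiently transfected with cis-regulated reporter units. Exposure 24 h; DMSO negative control; bidirectional curve fitting.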

[6] = target: Transcription factor Sp1 (Homo sapiens) (UniProt P08047); experiment: ATG_Sp1_CIS: Attagene CIS-FACTORIAL HepG2 Assay for human Specificity Protein 1 (Sp1) (AID 2282961); conditions: HepG2 Sp1 cis-reporter transcription, actives raise or lower the signal
Chain of Transcription factor Sp1 (Homo sapiens) (P08047 whole entry, looked up): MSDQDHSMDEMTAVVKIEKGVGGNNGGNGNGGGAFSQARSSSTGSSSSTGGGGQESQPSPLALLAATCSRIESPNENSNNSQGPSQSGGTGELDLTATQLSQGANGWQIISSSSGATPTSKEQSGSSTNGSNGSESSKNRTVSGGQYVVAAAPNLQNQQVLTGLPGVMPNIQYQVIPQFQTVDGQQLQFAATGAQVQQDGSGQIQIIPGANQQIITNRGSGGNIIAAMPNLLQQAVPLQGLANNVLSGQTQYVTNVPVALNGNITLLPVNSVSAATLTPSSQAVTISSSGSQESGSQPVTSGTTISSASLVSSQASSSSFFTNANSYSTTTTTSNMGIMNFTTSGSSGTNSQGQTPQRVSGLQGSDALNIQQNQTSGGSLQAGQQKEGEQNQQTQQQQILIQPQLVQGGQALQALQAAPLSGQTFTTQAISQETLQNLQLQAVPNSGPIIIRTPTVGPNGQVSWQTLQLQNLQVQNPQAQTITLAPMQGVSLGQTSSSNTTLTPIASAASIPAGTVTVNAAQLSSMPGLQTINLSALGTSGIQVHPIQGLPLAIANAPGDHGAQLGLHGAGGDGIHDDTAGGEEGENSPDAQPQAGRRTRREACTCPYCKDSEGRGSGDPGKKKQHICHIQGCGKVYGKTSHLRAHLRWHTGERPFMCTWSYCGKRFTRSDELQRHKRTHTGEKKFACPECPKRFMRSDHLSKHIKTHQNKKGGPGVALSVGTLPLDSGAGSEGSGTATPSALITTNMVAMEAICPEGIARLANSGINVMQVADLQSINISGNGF
How it was run: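 Chemicals are dosed onto HepG2 cells transfected with multiple cis-promoter reporter constructs, and after 24 h reporter RNA is reverse-transcribed, PCR-amplified and resolved by capillary electrophoresis for fluorescence quantitation; activity is scored up or down against DMSO.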

[7] = ATG_SREBP_CIS: Attagene CIS-FACTORIAL HepG2 Assay for human Sterol Regulatory Element Binding (SREBP) (AID 2282962); conditions: HepG2 Attagene cis-factorial SREBP reporter, mRNA; actives raise or lower the signal
How it was run: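 HepG2 cells transiently transfected with multiplexed cis-element reporter units report endogenous transcription factor activity. After 24 h of chemical exposure, reporter mRNA was quantified by RT-PCR, 6-FAM labelling, HpaI digestion and capillary electrophoresis; bidirectional fits used DMSO as baseline.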

[8] = target: Signal transducer and activator of transcription 3 (Homo sapiens) (UniProt P40763); experiment: ATG_STAT3_CIS: Attagene CIS-FACTORIAL HepG2 Assay for human Signal Transducer and Activator of Transcription 3 (STAT3) (AID 2282963); conditions: HepG2, Attagene cis-factorial STAT3 reporter transcription; actives raise or lower the signal
Chain of Signal transducer and activator of transcription 3 (Homo sapiens) (P40763 whole entry, looked up): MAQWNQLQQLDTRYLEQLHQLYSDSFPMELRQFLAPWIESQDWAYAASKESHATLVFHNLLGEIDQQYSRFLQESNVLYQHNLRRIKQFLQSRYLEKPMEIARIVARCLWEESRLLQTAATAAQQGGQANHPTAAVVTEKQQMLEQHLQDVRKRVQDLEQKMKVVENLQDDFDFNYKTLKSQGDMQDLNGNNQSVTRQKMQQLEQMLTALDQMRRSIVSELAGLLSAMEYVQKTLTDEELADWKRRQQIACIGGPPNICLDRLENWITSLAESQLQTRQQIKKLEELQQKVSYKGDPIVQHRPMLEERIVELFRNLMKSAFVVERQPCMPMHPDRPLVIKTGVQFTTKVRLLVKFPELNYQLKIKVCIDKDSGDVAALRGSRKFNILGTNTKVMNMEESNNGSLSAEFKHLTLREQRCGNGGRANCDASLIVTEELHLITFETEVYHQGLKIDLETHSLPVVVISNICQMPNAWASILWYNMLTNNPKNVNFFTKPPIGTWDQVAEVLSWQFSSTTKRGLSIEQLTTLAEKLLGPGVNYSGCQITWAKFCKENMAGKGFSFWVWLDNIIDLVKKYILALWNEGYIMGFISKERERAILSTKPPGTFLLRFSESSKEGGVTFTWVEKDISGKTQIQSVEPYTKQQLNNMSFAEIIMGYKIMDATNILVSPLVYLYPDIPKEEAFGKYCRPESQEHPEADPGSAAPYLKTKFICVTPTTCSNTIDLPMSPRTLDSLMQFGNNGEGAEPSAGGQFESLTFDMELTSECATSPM
How it was run: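 HepG2 cells transiently transfected with cis-element-driven multiple reporter transcription units; after 24 h chemical exposure, reporter mRNA measured by RT-PCR, 6-FAM primer-extension labelling, HpaI digestion and capillary electrophoresis. Bidirectional fitting versus DMSO baseline.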

[9] = ATG_TA_CIS: Attagene CIS-FACTORIAL HepG2 Assay for human TA Basal Promoter (AID 2282964); conditions: HepG2 Attagene CIS-factorial TA basal promoter reporter; actives raise or lower the signal
How it was run: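 Cis-factorial format in HepG2: reporters report endogenous factors, not chimeric Gal4 fusions. After 24 h treatment, reporter transcripts were measured by RT-PCR-capillary electrophoresis fluorescence, analysed bidirectionally versus DMSO.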

[10] = ATG_TCF_b_cat_CIS: Attagene CIS-FACTORIAL HepG2 Assay for human T-Cell-Factor with beta-catenin (TCF/b-cat) (AID 2282965); conditions: HepG2 TCF/beta-catenin cis-reporter transcription, actives raise or lower the signal
How it was run: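 HepG2 cells transiently transfected with multiple cis-promoter-regulated reporter transcription units, so endogenous transcription factor activity is measured. Reporter mRNA read 24 hours after dosing by RT-PCR, fluorescent labelling and capillary electrophoresis; bidirectional fitting against DMSO.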

[11] = ATG_TAL_CIS: Attagene CIS-FACTORIAL HepG2 Assay for human TAL Basal Promoter (AID 2282966); conditions: HepG2 Attagene cis-factorial TAL promoter reporter; actives raise or lower the signal;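 further: background control endpoint measuring basal TAL promoter reporter mRNA not a specific factor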
How it was run: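 Steps: transfect HepG2 with multiple reporter transcription units; dose 24 h; isolate RNA, reverse-transcribe, PCR-amplify, label with 6-FAM, digest with HpaI; resolve by capillary electrophoresis. Bidirectional fitting against DMSO baseline.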

[12] = ATG_TGFb_CIS: Attagene CIS-FACTORIAL HepG2 Assay for human Transforming Growth Factor (TGF) (AID 2282967); conditions: HepG2 Attagene CIS TGFb reporter, mRNA transcription; actives raise or lower the signal
How it was run: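 Multiplexed cis-reporter HepG2 system, 24 h treatment; mRNA induction read by fluorescence after RT-PCR and CE; DMSO negative control, bidirectional curve fitting.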

[13] = ATG_VDRE_CIS: Attagene CIS-FACTORIAL HepG2 Assay for human Vitamin D Receptor Element (VDRE) (AID 2282968); conditions: HepG2 VDRE cis-reporter transcription, actives raise or lower the signal
How it was run: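 HepG2 cells transiently transfected with cis-element reporter units, dosed 24 h; reporter mRNA measured by RT-PCR, 6-FAM labeling, HpaI digestion and capillary electrophoresis. Activity fitted bidirectionally against DMSO baseline.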

[14] = target: Nuclear receptor subfamily 1 group I member 3 (Homo sapiens) (UniProt Q14994); experiment: ATG_CAR_TRANS: Attagene TRANS-FACTORIAL HepG2 Assay for human Constitutive Androstane Receptor (CAR) (AID 2282969; active means hit-call score of the fitted dose curve at least 0.9, where 1 is the maximum;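 further: activators raise reporter mRNA above DMSO so AC50 marks induction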); conditions: HepG2 Attagene TRANS-FACTORIAL CAR reporter
Chain of Nuclear receptor subfamily 1 group I member 3 (Homo sapiens) (Q14994 whole entry, looked up, the tested form may be a part): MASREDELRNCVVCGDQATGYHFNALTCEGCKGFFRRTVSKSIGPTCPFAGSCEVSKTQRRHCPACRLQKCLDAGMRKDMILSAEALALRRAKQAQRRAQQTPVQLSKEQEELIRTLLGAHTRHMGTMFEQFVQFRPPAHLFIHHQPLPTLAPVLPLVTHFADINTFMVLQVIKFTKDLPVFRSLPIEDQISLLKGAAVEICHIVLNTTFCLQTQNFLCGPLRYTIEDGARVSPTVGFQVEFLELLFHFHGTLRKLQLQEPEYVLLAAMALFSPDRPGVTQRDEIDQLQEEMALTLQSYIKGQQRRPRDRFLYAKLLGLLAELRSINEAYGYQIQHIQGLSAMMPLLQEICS
How it was run: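 HepG2 cells transiently transfected with multiplexed GAL4-UAS reporter units expressing chimeric NR-Gal4 proteins; compound exposure 24 h. Reporter mRNA measured by RT-PCR, 6-FAM labelling, HpaI digestion and capillary electrophoresis; gain-of-signal fitted against DMSO baseline.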

[15] = target: X-box-binding protein 1 (Homo sapiens) (UniProt P17861); experiment: ATG_Xbp1_CIS: Attagene CIS-FACTORIAL HepG2 Assay for human X-box Binding Protein 1 (XBP1) (AID 2282972); conditions: HepG2 XBP1 cis-element reporter, Attagene multiplex; actives raise or lower the signal
Chain of X-box-binding protein 1 (Homo sapiens) (P17861 whole entry, looked up): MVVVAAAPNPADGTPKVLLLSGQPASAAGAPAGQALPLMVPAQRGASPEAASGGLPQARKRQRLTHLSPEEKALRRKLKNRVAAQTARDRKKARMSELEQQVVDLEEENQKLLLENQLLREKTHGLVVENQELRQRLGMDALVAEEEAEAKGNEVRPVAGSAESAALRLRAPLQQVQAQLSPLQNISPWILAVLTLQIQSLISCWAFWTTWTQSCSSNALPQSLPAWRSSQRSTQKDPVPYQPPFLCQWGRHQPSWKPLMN
How it was run: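 HepG2 cells transiently transfected with cis-regulated multiple reporter transcription units; endogenous transcription factor activity measured 24 hours after chemical dosing. Reporter mRNA quantified by RT-PCR, 6-FAM primer extension, HpaI digestion and capillary electrophoresis; bidirectional fitting versus DMSO.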

[16] = ATG_M_19_TRANS: Attagene TRANS-FACTORIAL HepG2 Assay for M19 Transcription Factor (Internal Marker) (AID 2282974; active means hit-call score of the fitted dose curve at least 0.9, where 1 is the maximum); conditions: HepG2 Attagene TRANS-FACTORIAL M19 internal marker reporter
How it was run: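 Multiplexed TRANS format: HepG2 liver cells bearing transient GAL4-UAS reporter units, chemical treatment 24 h, reporter transcripts quantified by RT-PCR plus capillary electrophoresis. DMSO defines baseline.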

[17] = target: Estrogen receptor (Homo sapiens) (UniProt P03372); experiment: ATG_ERa_TRANS: Attagene TRANS-FACTORIAL HepG2 Assay for human Estrogen Receptor alpha (ERa) (AID 2282970; active means hit-call score of the fitted dose curve at least 0.9, where 1 is the maximum); conditions: HepG2 Attagene TRANS ERa GAL4 reporter, mRNA
Chain of Estrogen receptor (Homo sapiens) (P03372 whole entry, looked up, the tested form may be a part): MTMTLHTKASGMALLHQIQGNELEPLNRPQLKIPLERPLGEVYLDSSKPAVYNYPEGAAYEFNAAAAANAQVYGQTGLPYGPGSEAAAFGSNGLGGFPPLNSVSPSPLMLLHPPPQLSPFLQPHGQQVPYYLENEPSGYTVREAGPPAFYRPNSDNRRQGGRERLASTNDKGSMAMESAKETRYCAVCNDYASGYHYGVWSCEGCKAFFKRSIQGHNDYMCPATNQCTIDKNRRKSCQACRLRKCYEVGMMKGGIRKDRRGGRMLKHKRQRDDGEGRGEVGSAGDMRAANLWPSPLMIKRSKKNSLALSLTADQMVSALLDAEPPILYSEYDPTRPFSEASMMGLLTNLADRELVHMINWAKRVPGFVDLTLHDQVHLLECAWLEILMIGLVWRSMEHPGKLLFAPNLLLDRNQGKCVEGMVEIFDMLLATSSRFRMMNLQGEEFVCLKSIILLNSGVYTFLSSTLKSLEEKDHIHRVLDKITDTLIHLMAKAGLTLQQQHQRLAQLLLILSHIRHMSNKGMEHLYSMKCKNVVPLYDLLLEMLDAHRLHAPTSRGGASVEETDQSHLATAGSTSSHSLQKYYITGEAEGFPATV
How it was run: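 Multiplexed cell-based reporter format in HepG2: chimeric ERa-Gal4 protein drives GAL4-UAS reporter transcription. Fluorescent reporter mRNA quantified by capillary electrophoresis 24 hours after dosing; endpoint fitted as signal gain against DMSO.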

[18] = target: Estrogen-related receptor gamma (Homo sapiens) (UniProt P62508); experiment: ATG_ERRg_TRANS: Attagene TRANS-FACTORIAL HepG2 Assay for human Estrogen-Related Receptor gamma (ERRg) (AID 2282977; active means hit-call score of the fitted dose curve at least 0.9, where 1 is the maximum;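 further: hits increase reporter signal over DMSO so potencies reflect activators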); conditions: HepG2 Attagene TRANS reporter, ERRg transactivation
Chain of Estrogen-related receptor gamma (Homo sapiens) (P62508 whole entry, looked up, the tested form may be a part): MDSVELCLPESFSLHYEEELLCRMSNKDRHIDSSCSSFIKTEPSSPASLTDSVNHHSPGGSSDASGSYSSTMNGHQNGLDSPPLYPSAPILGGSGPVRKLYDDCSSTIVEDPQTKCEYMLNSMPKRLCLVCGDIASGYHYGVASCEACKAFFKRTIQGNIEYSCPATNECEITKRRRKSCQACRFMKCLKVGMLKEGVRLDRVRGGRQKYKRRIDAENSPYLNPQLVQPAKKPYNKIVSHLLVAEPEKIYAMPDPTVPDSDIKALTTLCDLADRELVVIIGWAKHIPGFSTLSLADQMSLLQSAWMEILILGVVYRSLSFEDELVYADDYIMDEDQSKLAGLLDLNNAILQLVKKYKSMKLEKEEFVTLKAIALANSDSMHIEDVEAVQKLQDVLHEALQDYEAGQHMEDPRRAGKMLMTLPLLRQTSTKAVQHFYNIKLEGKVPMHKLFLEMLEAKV
How it was run: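 HepG2 cells transiently transfected with multiplexed GAL4-UAS reporter units and chimeric NR-Gal4 constructs were exposed to test chemicals for 24 h. Reporter mRNA was measured by RT-PCR, 6-FAM primer extension, HpaI digestion and capillary electrophoresis; gain-of-signal versus DMSO.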

[19] = target: Steroid hormone receptor ERR1 (Homo sapiens) (UniProt P11474); experiment: ATG_ERRa_TRANS: Attagene TRANS-FACTORIAL HepG2 Assay for human Estrogen-Related Receptor alpha (ERRa) (AID 2282971; active means hit-call score of the fitted dose curve at least 0.9, where 1 is the maximum); conditions: HepG2 Attagene TRANS reporter, ERRa transactivation
Chain of Steroid hormone receptor ERR1 (Homo sapiens) (P11474 whole entry, looked up, the tested form may be a part): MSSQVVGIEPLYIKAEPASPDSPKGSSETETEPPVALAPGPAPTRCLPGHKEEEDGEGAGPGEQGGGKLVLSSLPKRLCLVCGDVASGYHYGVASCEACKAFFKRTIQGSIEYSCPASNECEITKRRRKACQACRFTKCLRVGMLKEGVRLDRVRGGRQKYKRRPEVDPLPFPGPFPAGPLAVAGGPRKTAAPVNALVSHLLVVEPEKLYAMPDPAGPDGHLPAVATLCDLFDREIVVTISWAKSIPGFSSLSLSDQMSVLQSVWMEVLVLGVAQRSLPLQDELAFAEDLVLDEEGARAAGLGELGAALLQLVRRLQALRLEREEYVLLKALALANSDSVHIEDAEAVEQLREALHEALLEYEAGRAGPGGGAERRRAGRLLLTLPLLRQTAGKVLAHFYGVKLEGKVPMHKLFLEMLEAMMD
How it was run: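 Signal gain relative to DMSO for an ERRa-Gal4 chimeric receptor, read as reporter mRNA by RT-PCR/capillary electrophoresis. Human HepG2 liver cells, transient multiplex reporter transfection, 24 h chemical exposure.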

Measured: AC50

c1ccc2sc(SN(C3CCCCC3)C3CCCCC3)nc2c1
active: [2] 0.698 µM | [12] 0.335 µM | [13] 4.65 µM
inactive: [1] | [3] | [4] | [5] | [6] | [7] | [8] | [9] | [10] | [11] | [14] | [15] | [16]

CCOC(=S)SSC(=S)OCC
inactive: [1] | [2] | [3] | [4] | [5] | [6] | [7] | [8] | [9] | [10] | [11] | [12] | [13] | [14] | [17] | [15] | [16]

CC1=CC(=O)NS(=O)(=O)O1
active: [2] 55.8 µM
inactive: [1] | [3] | [4] | [5] | [6] | [7] | [8] | [9] | [10] | [11] | [12] | [13] | [14] | [15] | [16]

CC(C)c1cccc(O)c1
active: [2] 28.4 µM | [17] 71.2 µM
inactive: [1] | [3] | [4] | [5] | [6] | [7] | [8] | [9] | [10] | [11] | [12] | [13] | [14] | [15] | [16] | [18]

C=C(C)C(=O)O[C@H]1C[C@@H]2CC[C@@]1(C)C2(C)C
active: [2] 26.5 µM | [3] 75.3 µM | [7] 175 µM | [10] 138 µM | [12] 143 µM | [17] 38 µM
inactive: [1] | [4] | [5] | [6] | [8] | [9] | [11] | [13] | [15] | [16]

CC1=CCC2C(C1)C2(C)C (stereo unspecified)
inactive: [1] | [3] | [4] | [5] | [6] | [7] | [8] | [9] | [10] | [11] | [12] | [13] | [14] | [15]
active: [2] 6.95 µM | [17] 77.3 µM

CC(=O)O[C@]1(C(C)=O)CC[C@H]2[C@@H]3C[C@H](C)C4=CC(=O)CC[C@]4(C)[C@H]3CC[C@@]21C
active: [2] 2.76 µM | [4] 11.2 µM | [9] 42.4 µM | [13] 17.1 µM
inactive: [1] | [3] | [5] | [6] | [7] | [8] | [10] | [11] | [12] | [17] | [15]

CC(C)(N)CO
inactive: [1] | [2] | [3] | [4] | [5] | [6] | [7] | [8] | [9] | [10] | [11] | [12] | [13] | [17] | [19] | [15] | [18]

Source: PubChem BioAssay (EPA / NIEHS)
